This passage reports growth inhibition, inhibition and outcome results from PubChem BioAssay.

A number with no mark means an inactive call. For part of these data: Measured potencies and affinities stand elsewhere. Calls of active or inactive are those of the source. Unless noted, no rule for the calls is given here.

Usually inhibition stands for the change of the read-out against control, counted positive when it falls.

Test [1] in a line: antimalarial activity against Dd2 strain (AID 2302;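 active = growth inhibition above 50% at the single 2 µM test dose, taken to imply half-maximal potency below 2 µM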;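 also: 0% = DMSO untreated growth and 100% = chloroquine plus artemisinin killed control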). The conditions noted are these: P. falciparum Dd2 in RBCs, LDH growth readout, 72 h; at 2 µM; active compounds read high.
Test [2] can be described thus: human hepatoma cell viability loss – ATP luminescence, cytotoxicity control for P. falciparum antimalarial project, primary screen (AID 2303;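 active = inhibition above 50%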;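 also: 0% = DMSO wells and 100% = digitonin-killed cells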). The conditions noted are these: HepG2 viability, 24-48 h, at 10 µM, active compounds read high.
The target in test [3] is L-lactate dehydrogenase (Plasmodium falciparum (isolate CDC / Honduras)) (UniProt Q27743). As to the kind of experiment: PfLDH activity inhibition – cell lysate, 3D7 strain, counter-screen for P. falciparum growth inhibition project (AID 2304).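 Also: 0% = vehicle and 100% = reference inhibitor.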 The settings on record: P. falciparum 3D7 crude extract, LDH APAD/NBT absorbance; at 2 µM; active compounds read high.
The nature of test [4]: inhibition of 3D7 malaria parasite growth – strain 3D7 (AID 2306).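 Also: 0% = DMSO wells and 100% = chloroquine plus artemisinin control wells.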 The settings on record: P. falciparum 3D7 erythrocytic growth, LDH absorbance, 72 h; at 2 µM; active compounds read high.
The target of test [5] is Calcium-dependent protein kinase 1 (Plasmodium falciparum (isolate 3D7)) (UniProt P62344). Kind of test: PfCDPK1 kinase inhibitors, biochemical, TCAMS library (AID 1159585; cut-off not given, nearly all actives have IC50 up to about 0.98 µM;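 also: inhibitors leave more ATP so luminescence rises with inhibition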). The conditions noted are these: recombinant PfCDPK1, Kinase-Glo ATP depletion luminescence. Background: Kinase-Glo measures the ATP left after a reaction by luminescence.
Test [6] has as its target Plasmodium falciparum protein kinase 6 (PK6, PF3D7_1337100) (UniProt Q8IDW1). As to the kind of experiment: PfPK6 kinase inhibitors, biochemical, TCAMS library (AID 1159586). The settings on record: recombinant PfPK6, Kinase-Glo ATP depletion luminescence.
Test [7] addresses Protein kinase 7 (PK7), Plasmodium falciparum 3D7 (PF3D7_0213400) (UniProt Q7YTF7). As to the kind of experiment: inhibition of Plasmodium PK7 catalytic activity – biochemical, TCAMS antimalarial set, Kinase-Glo luminescence (AID 1159587). The settings on record: recombinant PfPK7, Kinase-Glo ATP depletion luminescence.
Test [8] deals with Calcium-dependent protein kinase 4 (Plasmodium falciparum (isolate 3D7)) (UniProt Q8IBS5). Kind of test: PfCDPK4 kinase inhibitors, biochemical, TCAMS library (AID 1159588; cut-off not given, nearly all actives have IC50 up to about 0.91 µM). The settings on record: recombinant PfCDPK4, Kinase-Glo ATP depletion luminescence.
Chain of Calcium-dependent protein kinase 4 (Plasmodium falciparum (isolate 3D7)) (Q8IBS5 whole entry, looked up): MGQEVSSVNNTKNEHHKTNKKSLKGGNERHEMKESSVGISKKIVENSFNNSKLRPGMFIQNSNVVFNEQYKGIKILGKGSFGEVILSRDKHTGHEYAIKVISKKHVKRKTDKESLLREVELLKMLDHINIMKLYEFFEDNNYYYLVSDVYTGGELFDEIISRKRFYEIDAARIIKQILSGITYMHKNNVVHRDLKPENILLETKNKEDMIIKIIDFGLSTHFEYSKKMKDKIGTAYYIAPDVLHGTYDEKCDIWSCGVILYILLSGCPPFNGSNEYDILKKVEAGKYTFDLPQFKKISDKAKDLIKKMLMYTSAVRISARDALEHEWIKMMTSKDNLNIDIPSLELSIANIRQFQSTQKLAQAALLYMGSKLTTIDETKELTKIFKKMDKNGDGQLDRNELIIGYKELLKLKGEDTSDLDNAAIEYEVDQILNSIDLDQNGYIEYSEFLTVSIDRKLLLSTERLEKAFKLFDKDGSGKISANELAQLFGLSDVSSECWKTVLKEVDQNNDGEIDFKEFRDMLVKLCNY

Chain of Plasmodium falciparum protein kinase 6 (PK6, PF3D7_1337100) (Q8IDW1 1-305): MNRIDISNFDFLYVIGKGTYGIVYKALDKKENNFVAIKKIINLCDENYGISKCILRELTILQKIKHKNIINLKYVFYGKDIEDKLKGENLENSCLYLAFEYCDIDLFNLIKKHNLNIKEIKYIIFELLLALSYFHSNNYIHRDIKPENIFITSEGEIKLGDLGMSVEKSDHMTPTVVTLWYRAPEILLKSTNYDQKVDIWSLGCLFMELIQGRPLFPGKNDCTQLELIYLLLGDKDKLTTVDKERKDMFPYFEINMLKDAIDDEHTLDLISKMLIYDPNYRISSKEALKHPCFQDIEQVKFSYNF
Chain of Protein kinase 7 (PK7), Plasmodium falciparum 3D7 (PF3D7_0213400) (Q7YTF7 1-343): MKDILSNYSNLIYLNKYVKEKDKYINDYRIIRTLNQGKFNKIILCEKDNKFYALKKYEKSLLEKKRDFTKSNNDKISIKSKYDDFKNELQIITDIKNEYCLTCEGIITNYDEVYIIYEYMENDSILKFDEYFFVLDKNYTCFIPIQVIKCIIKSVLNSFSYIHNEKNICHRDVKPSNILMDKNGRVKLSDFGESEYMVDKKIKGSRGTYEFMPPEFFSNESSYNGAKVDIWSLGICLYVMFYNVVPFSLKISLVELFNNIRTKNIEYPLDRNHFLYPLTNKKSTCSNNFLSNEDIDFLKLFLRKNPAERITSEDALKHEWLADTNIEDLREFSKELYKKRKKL
Chain of L-lactate dehydrogenase (Plasmodium falciparum (isolate CDC / Honduras)) (Q27743 whole entry, looked up): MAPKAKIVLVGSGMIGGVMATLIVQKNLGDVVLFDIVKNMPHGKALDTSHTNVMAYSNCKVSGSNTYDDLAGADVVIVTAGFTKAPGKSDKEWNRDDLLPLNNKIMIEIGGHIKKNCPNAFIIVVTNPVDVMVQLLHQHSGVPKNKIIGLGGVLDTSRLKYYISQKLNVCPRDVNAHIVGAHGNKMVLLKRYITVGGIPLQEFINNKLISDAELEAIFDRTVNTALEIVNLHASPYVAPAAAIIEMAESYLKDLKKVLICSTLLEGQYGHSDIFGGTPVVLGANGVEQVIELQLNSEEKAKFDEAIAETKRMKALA
Chain of Calcium-dependent protein kinase 1 (Plasmodium falciparum (isolate 3D7)) (P62344 whole entry, looked up): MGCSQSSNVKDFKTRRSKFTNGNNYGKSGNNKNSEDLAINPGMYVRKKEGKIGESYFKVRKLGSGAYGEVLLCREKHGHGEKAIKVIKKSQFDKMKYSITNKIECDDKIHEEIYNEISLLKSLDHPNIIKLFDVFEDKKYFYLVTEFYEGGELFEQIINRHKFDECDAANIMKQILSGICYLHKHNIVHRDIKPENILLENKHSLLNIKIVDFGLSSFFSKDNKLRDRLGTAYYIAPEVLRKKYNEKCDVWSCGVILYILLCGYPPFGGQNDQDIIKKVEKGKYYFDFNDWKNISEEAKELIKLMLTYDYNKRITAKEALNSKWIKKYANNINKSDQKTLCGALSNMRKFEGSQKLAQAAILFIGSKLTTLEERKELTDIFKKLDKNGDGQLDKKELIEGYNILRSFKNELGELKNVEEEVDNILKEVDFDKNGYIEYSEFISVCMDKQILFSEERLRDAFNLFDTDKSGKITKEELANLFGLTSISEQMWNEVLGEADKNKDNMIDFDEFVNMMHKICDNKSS

Take `COc1ccc(NC(=O)[C@H](Cc2ccccc2)Nc2cc(C)nc(NCc3ccccc3C)n2)cc1`: the growth inhibition in test [1] is 71% (active); in test [4] it was 101% (active). Also, the results for the inhibition in test [2] and in test [3] were 16% and 2%, respectively. Also, the outcome in test [5], in test [6], in test [7] and in test [8] was inactive.

Consider `O=S(=O)(Nc1ccc(CCN2CCC(N3CCCCC3)CC2)cc1)c1ccc2ccccc2c1`, for which the growth inhibition in test [1] was 80% (active); in test [4] it was 101% (active). Also, the inhibition was 44% in test [2] and -2% in test [3]. The outcome in test [5], in test [6], in test [7] and in test [8] was inactive.

Regarding `COc1ccc(C)cc1NC(=O)CSc1nc2cccnc2n1C1CCCCC1`, the growth inhibition was 78% (active) in test [1] and 89% (active) in test [4]. The inhibition is 14% in test [2] and -8% in test [3]. Further, the result in test [5], in test [6], in test [7] and in test [8] was inactive.

In the case of `c1ccc2[nH]c(-c3ccc(-c4ccc(CN5CCCCC5)cc4)s3)nc2c1`, the growth inhibition is 69% (active) in test [1] and 102% (active) in test [4]. In addition, the inhibition was 41% in test [2] and 2% in test [3]. For the same compound, the result in test [5], in test [6], in test [7] and in test [8] was inactive.

Turning to `COc1ccc(-c2cnc3ccc(NCc4ccc(F)cc4)nn23)cc1OC`, the growth inhibition in test [1] was 99% (active); in test [4] it was 97% (active). Further, the inhibition in test [2] is 35%; in test [3], -2%. The result in test [5], in test [6], in test [7] and in test [8] was inactive.

As to `Cc1cc(-c2ccc(NC(=O)Nc3ccc4nccc(N5CCN(C)CC5)c4c3)cc2C)cc(C)n1`, the growth inhibition was 76% (active) in test [1] and 100% (active) in test [4]. For the same compound, the figures for the inhibition in test [2] and in test [3] were -2% and 4%, respectively. For the same compound, the result in test [5], in test [6], in test [7] and in test [8] was inactive.

Consider `CC(C)Cn1c2ccccc2c2nc3nc(N)nc(N)c3nc21`, for which the values for the growth inhibition in test [1] and in test [4] were -1% and 93% (active), respectively. Also, the results for the inhibition in test [2] and in test [3] were 36% and -3%, respectively. Moreover, the outcome in test [5], in test [6], in test [7] and in test [8] was inactive.

`COc1ccc2nccc(NN=Cc3ccc(Cl)cc3)c2c1`: the growth inhibition in test [1] was 72% (active); in test [4], 101% (active). Further, the inhibition was 9% in test [2] and -1% in test [3]. The result in test [5], in test [6], in test [7] and in test [8] was inactive.

In the case of `Cc1cc(N2CCCC2=O)ccc1-c1ccc(C(=O)N2CCC(Oc3cccc(Cl)c3)CC2)cc1`, the values for the growth inhibition in test [1] and in test [4] were 98% (active) and 99% (active), respectively. Besides, the inhibition was 34% in test [2] and -3% in test [3]. In addition, the result in test [5], in test [6], in test [7] and in test [8] was inactive.

For `Nc1ncc(-c2ccc3nccc(-c4ccncc4)c3c2)cc1S(=O)(=O)N1CCOCC1`, the growth inhibition in test [1] was 99% (active); in test [4], 100% (active). The inhibition was 39% in test [2] and -1% in test [3]. Moreover, the outcome in test [5], in test [6], in test [7] and in test [8] was inactive.

Consider `CN1CCN(CCNc2c3ccccc3nc3c2ccc2ccccc23)CC1`, for which the growth inhibition in test [1] was 66% (active); in test [4], 101% (active). Further, the inhibition is 76% (active) in test [2] and -6% in test [3]. Moreover, the result in test [5], in test [6], in test [7] and in test [8] was inactive.

`CS(=O)(=O)NCCCNCc1cccc(-c2cccc(-c3nc4ccc(F)cc4[nH]3)c2)c1`: the growth inhibition in test [1] is 5%; in test [4], 100% (active). The inhibition in test [2] is 4%; in test [3] it was -13%. In addition, the result in test [5], in test [6], in test [7] and in test [8] was inactive.

Consider `CNC(=O)C1Cc2c([nH]c3cc(Cl)ccc23)C2(CCN(CCc3ccccc3)CC2)N1` (centres undefined), for which the figures for the growth inhibition in test [1] and in test [4] were 3% and 91% (active), respectively. Moreover, the values for the inhibition in test [2] and in test [3] were 14% and 4%, respectively. The outcome in test [5], in test [6], in test [7] and in test [8] was inactive.

Regarding `CC(C)(C)c1ccc(-c2cc3c(ccc4nc(N)nc(N)c43)[nH]2)cc1`, the growth inhibition in test [1] was 100% (active); in test [4], 101% (active). For the same compound, the inhibition in test [2] was 100% (active); in test [3], 5%. In addition, the result in test [5], in test [6], in test [7] and in test [8] was inactive.

With `CC(C)(CNC(=O)[C@@H]1CCCN(CCOc2ccc(Cl)cc2)C1)c1nc(-c2ccc(Cl)c(O)c2)c(-c2ccncc2)[nH]1`, the growth inhibition in test [1] is 57% (active); in test [4], 92% (active). Besides, the inhibition in test [2] was 58% (active); in test [3], -7%. Further, the result in test [5], in test [6], in test [7] and in test [8] was inactive.

`CS(=O)(=O)CCNCc1ccc(-c2ccc3c(Nc4ccc(Oc5ccccn5)cc4)ccnc3c2)o1`: the growth inhibition in test [1] was 99% (active); in test [4], 100% (active). The inhibition in test [2] is 0%; in test [3] it was -7%. In addition, the outcome in test [5], in test [6], in test [7] and in test [8] was inactive.

On to `Cc1[nH]nc2cc(Nc3ccnc(Nc4ccc(CN5CCOCC5)cc4)n3)ccc12`, for which the growth inhibition in test [1] is 5%; in test [4], 97% (active). The inhibition in test [2] was 22%; in test [3] it was -4%. The result in test [5], in test [6], in test [7] and in test [8] was inactive.

Turning to `O=S(=O)(NC1CCCCN(Cc2ccccc2O)C1)c1ccc(C(F)(F)F)cc1` (centres undefined), the values for the growth inhibition in test [1] and in test [4] were 39% and 84% (active), respectively. Also, the results for the inhibition in test [2] and in test [3] were 1% and 7%, respectively. For the same compound, the result in test [5], in test [6], in test [7] and in test [8] was inactive.
